{
  "source": "PubChem BioAssay AID493131",
  "about": "(Broad Institute, 2011)",
  "note": "Hit rate of the full screen: of about 340,000 compounds, about 3,300 (0.97%) were called active. This is one part of a sample in which actives are shown more often than they occur. A number with no mark means an inactive call.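 How the source made its calls: active means mean activation above about 17%, with every replicate also reaching it (limit read from the data, passing the limit was not always enough); inconclusive means only one of the two conditions met; inactive means the rest.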",
  "data": [
    {"biological_target": "Protein FosB (Mus musculus) (UniProt P13346)", "sequence (P13346 whole entry, looked up)": "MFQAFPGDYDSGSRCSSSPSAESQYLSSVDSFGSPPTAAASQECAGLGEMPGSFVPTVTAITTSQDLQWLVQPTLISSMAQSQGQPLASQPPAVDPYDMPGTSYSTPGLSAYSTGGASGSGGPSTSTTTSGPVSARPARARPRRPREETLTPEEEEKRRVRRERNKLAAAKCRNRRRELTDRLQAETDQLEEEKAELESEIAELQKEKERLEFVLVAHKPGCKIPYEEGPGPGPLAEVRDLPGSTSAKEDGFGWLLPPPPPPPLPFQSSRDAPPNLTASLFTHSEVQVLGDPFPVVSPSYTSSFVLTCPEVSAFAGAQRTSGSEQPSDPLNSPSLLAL", "test": "activators of delta FosB homodimer, primary screen, biochemical, fluorescence polarization, TAMRA-CDK5 oligo, single point (AID 493131);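 further: fluorescence polarization rise as delta FosB binds a TAMRA Cdk5 AP-1 oligo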", "settings": "purified delta FosB, at 25 µM, hits give high values", "values": [
      {"smiles": "O=c1[nH]c(CN2CC=C(c3ccccc3)CC2)nc2scc(-c3cccs3)c12", "activation": "35.5% (active)"},
      {"smiles": "CC1([N+](=O)[O-])COP(=O)(Nc2ccc(F)cc2)OC1", "note": "(stereo not given)", "activation": "2.39%"},
      {"smiles": "N#Cc1ccc(Cn2cc(C(=O)c3ccco3)c3ccccc32)cc1", "activation": "-7.9%"},
      {"smiles": "COC(=O)C1=C(c2cccc(OCc3ccccc3)c2)C[C@@H]2CC[C@H]1N2C(=O)NNCc1ccccc1", "activation": "-6.41%"},
      {"smiles": "CCN1CCN(c2nc3c(c(=O)[nH]2)CCC3)CC1", "activation": "-2.7%"},
      {"smiles": "C=CCN1C(=O)C2(C(C(=O)OCC)=C(N)Oc3c2c(=O)oc2ccccc32)c2ccccc21", "note": "(stereo not given)", "activation": "-8.76%"},
      {"smiles": "OC(Cn1c2ccccc2c2ccccc21)C[n+]1ccccc1", "note": "(stereo not given)", "activation": "20.4% (active)"},
      {"smiles": "O=C(c1ccccc1)C(O)(CN1CCCCC1)c1ccccc1", "note": "(stereo not given)", "activation": "-1.99%"},
      {"smiles": "Cc1ccc(CN2CCCC(C(=O)c3ccc4c(c3)OCO4)C2)cc1C", "note": "(stereo not given)", "activation": "-3%"},
      {"smiles": "C[C@@]1([C@@H](NP(=O)(c2ccccc2)c2ccccc2)c2ccccc2)C[C@H]1CCO", "activation": "0.415%"}
    ]}
  ]
}
